The list is not random: actives were taken first. Their share in the collection is about 7%.
D3 ag: activates the human D3 dopamine receptor. P35462. D3R DiscoveRx beta-arrestin cells, luminescence, 90 min. max activation, %. 0.58% of 410,000 active. AID 652048; in the data active = max activation above about 30%; also: 0% is about no effect
Target sequence (P35462 whole entry, looked up): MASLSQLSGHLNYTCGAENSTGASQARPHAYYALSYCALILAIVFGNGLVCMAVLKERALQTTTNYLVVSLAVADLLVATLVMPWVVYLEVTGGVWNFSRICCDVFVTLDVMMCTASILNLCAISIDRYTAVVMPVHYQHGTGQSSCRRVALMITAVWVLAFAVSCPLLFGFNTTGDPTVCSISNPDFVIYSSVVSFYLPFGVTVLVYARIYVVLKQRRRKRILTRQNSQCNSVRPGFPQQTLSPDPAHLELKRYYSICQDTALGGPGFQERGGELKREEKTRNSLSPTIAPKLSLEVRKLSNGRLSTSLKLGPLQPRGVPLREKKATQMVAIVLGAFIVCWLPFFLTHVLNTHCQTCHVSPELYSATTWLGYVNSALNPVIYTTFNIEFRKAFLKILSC
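Agonist mode: compounds and dopamine controls were applied to plated cells for 90 min at 37 degrees C after an overnight attachment at 1500 cells/well. Luminescent read-out followed 30 - 60 minutes at room temperature with DiscoveRx detection reagent.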
Integrin act MD: integrin-mediated muscular dystrophy alleviation activation; AID 624291; 0.064% of 350,000 active; alpha7betagal myoblasts, beta-gal FDG fluorescence, 48 h; Potency, µM (titrated, usually from 38.3 µM), inactives show at the highest dose activation, hits mostly activators;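 also: potency is read from the fitted curve at half-maximal effect; 100% = response of the positive control SU9516; nearly all actives have a fitted effect of over 60% in size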
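Alpha7betagal+/- myoblasts (passage 13) were plated 16-24 hr, then exposed to compounds (1:260 dilution of DMSO stock) for 48 hours at 37C. After MPER lysis, β-galactosidase reporter activity was read as FDG fluorescence (ex 480/em 540) after 30 minutes.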
IL-1B inflam inh: inflammasome signaling inhibition, IL-1 beta readout; THP-1 LPS/ATP IL-1B secretion, AlphaLISA, 16 h; active compounds read low; activity change, % at 57.5 µM; 4.7% of 360,000 active; AID 743279; in the data active = activity change below about -50%; inconclusive = mostly about -30% to -49%; also: % is scaled to controls: 0 for no effect and ±100 for the full control effect
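Secreted IL-1B measured by AlphaLISA bead assay after 16 h compound exposure of THP-1 cells; compounds (final up to 57.5 uM) added 1 h before LPS (250 ng/mL) and ATP (1.25 mM) stimulation; lower signal means less secretion.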
ATXN2 expr inh: ATXN2 expression inhibition | AID 1745845 | 0.72% of 360,000 active | HEK-293 ATXN2-luciferase reporter, luminescence, 24 h | Potency, µM (highest dose often 57 µM), without a hit: at the highest dose activity change, negative = inhibition, hits mostly inhibitors; also: potency is read from the fitted curve at half-maximal effect; % is scaled to controls: 0 for no effect and ±100 for the full control effect; nearly all actives have a fitted effect of over 55% in size
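qHTS (up to 57 uM final) was run with 24 h compound exposure of reporter cells at 37 °C. Each well was multiplexed: SteadyGlo luminescence measured ATXN2-luciferase expression after a fluorogenic Gly-Phe-AFC viability readout (25 uM final).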
ATXN viability: reduces viability in counter-screen for ATXN expression inhibitors. S2 cells (HEK-293 line with an ATXN2-luciferase reporter) viability, CellTiter-Fluor protease fluorescence, 24 h. 0.49% of 400,000 active. Potency, µM (doses to about 56.7 µM), actives largely listed as cytotoxic; also: potency is read from the fitted curve at half-maximal effect; nearly all actives have a fitted effect of over 40% in size
DRD3 antagonist: antagonists of human D3 dopamine receptor. 2.5% of 360,000 active. P35462. D3R cells, DiscoveRx beta-arrestin luminescence, antagonist mode; active compounds read low. max response, negative = inhibition, %; in the data active = max response below about -50%; inconclusive = no clear call, values can overlap the other calls; also: % is scaled to controls: 0 for no effect and ±100 for the full control effect
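Cells plated overnight at 1500 cells/well, then exposed to library compounds with dopamine controls for 90 minutes at 37 degrees C. DiscoveRx reagent added for 30–60 minutes at room temperature; luminescence read, quantitative HTS format.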
Numbers without * were called inactive; i = inactive; u = inconclusive; x = not tested or not shown; [ ] = remark or other dose. Unless noted, calls follow the shape of the dose curve; as a rule, active = well fitted curve in the direction sought with a large enough effect; inconclusive = small, poorly fitted or top-dose-only effect, or another doubt; inactive = no such curve, though single readings can be large; an effect the other way counts as inactive or inconclusive.

SMILES	D3 ag	Integrin act MD	IL-1B inflam inh	ATXN2 expr inh	ATXN viability	DRD3 antagonist
Clc1ccc(-c2cc(CN3CCCCC3)no2)cc1Cl	-22	-3%	-14	23%	i	-15
CCN(CC1CCCN(CCc2cccc(F)c2)C1)C(=O)c1cc(C)oc1C (centres undefined)	-13	-17%	u	-13%	i	4
COc1ccc(NC(=O)c2cc(Br)c(Br)s2)cn1	2	26%	-53*	9%	i	3
CCC1CCc2sc(C(=O)NC3CCN(Cc4ccccc4)CC3)cc2C1 (centres undefined)	-32	-55%	-74*	u	u	-72*
CCN(CC)c1ccc(/C=N/NC(=O)c2ccc3nc[nH]c3c2)c(O)c1	5	-16%	135	2.8µM*	i	4
Cc1ccc(S(=O)(=O)N(C)C)cc1NC(=O)COC(=O)Cc1cccs1	5	5%	5	-9%	u	u
Cc1cccc2cc(CN(CC3CCCO3)C(c3nnnn3Cc3ccco3)C(C)C)c(=O)[nH]c12 (centres undefined)	-8	0%	-61*	-31%	u	-14
CC(C)[C@H](NC(=O)c1ccccc1)C(=O)OCC(=O)/C=C1/N(C)c2ccccc2C1(C)C	11	-68%	17	x	u	41
COc1ccc(N(C(=O)c2snc(C(N)=O)c2N)C(C(=O)NCc2ccc(F)cc2)c2ccc(C)o2)c(OC)c1 (centres undefined)	-4	-4%	-21	-5%	i	-7
COc1ccc(NC(=O)C2Cc3c(-c4ccc5c(c4)OCO5)ccnc3O2)cc1OC (centres undefined)	1	x	-7	u	2.5µM*	18
O=C(O)c1cccc2cccnc12	-3	7%	0	3%	i	-3
Cc1cccc(C(=O)Nc2ccc(C(=O)/C=C/c3cccnc3)cc2)c1	-12	-24%	-78*	u	u	-81*
CCN1C(=O)/C(=C\C(=O)c2cccs2)c2cc(Br)ccc21	-5	-40%	-7	23%	i	-14
Cc1ccc(N(CC(O)CN2CCCCC2)S(=O)(=O)c2ccccc2[N+](=O)[O-])cc1 (centres undefined)	-17	-33%	u	-8%	i	-51*
O=C(NCc1ccccc1)c1ccc2c(=O)n(CCCN3CCCC3=O)c(=S)[nH]c2c1	2	36%	17	-1%	i	-52*
CC1CCC(NC(=O)c2ccc3c(c2)N(Cc2ccccc2)C(=O)c2ccccc2S3=O)CC1 (centres undefined)	-25	x	x	6%	i	x
COc1ccc(C2CC(c3cccs3)=NN2C(=O)CSC2=NCCS2)cc1 (centres undefined)	1	-21%	-81*	35%	u	-14
CCN1C(=O)/C(=C\c2ccncc2)SC1=S	4	u	-7	x	i	-8
COc1ccc(C2(C(=O)Nc3ccc(C(=O)N4CCOCC4)cc3)CCOCC2)cc1	1	-22%	-20	0%	i	13
O=S(c1cc(Cl)cc(Cl)c1O)c1cc(Cl)cc(Cl)c1O	9	x	-67*	u	u	9
COc1cc(NCCCCCCN)c2ncccc2c1OC	-14	-29%	24	16µM*	u	-8
CC1(C)CC(C)(c2ccc(O)cc2O)N(c2ccc3ccccc3c2)C(=S)N1 (centres undefined)	-24	16%	-12	0%	i	-62*
Cc1cc(CNC(=O)COc2ccc(F)cc2Cl)cc(C)c1O	10	14%	-88*	-14%	i	-8
COC(=O)c1[nH]c2ccc(Br)cc2c1NC(=O)C(C)N1CCN(C2CCCCC2)CC1 (centres undefined)	-7	-56%	-82*	u	x	11
Cc1ccc(NC(=O)CN(C)C(=O)COC(=O)/C=C/c2cccs2)cc1	0	-20%	-97*	0%	i	-15
SMILES	D3 ag	Integrin act MD	IL-1B inflam inh	ATXN2 expr inh	ATXN viability	DRD3 antagonist
CCN1CCN(C(=O)Nc2cc(Cl)ccc2OC)CC1	-26	14%	-5	-10%	i	-26
Cc1cc(C)n2nc(-c3ccc(F)cc3)cc2n1	4	10%	23	x	i	-15
COc1cccc(NC(=O)CN(C)C(=O)c2cc(S(=O)(=O)N3CCCCC3)ccc2Cl)c1	4	0%	7	-1%	i	-4
CC(C)C1C(=O)N(Cc2cn(CCC3OCCCO3)nn2)CCS(=O)(=O)N1Cc1ccc(-c2cccc(CO)c2)cc1 (centres undefined)	1	10%	-15	10%	i	17
CCN1C(=O)/C(=C\c2ccncc2)SC1=Nc1ccc(C)c(C)c1	1	-29%	-100*	-30%	u	-13
COc1cccc(S(=O)(=O)NCC(=O)Nc2ccc(C(C)(C)C)cc2)c1	-6	-16%	-60*	-2%	u	20
O=C(NC1CCCCC1)N(CCO)Cc1cc2cc3c(cc2[nH]c1=O)OCCO3	1	-9%	7	x	x	4
O=C(c1ccc(C#CC2(O)CCCCC2)cc1)N1CCN(Cc2ccccc2)CC1	4	-18%	-11	4%	u	u
NC(=O)c1ccsc1NC(=O)CCS(=O)(=O)c1ccccc1	5	-45%	13	54%	i	5
Cc1ccc(CNCC(O)(c2ccccc2)c2ccc(Cl)cc2)cc1 (centres undefined)	-11	-64%	-75*	u	u	-3
Cc1cc(NCCCn2ccnc2)n2nc(C)c(-c3ccccc3)c2n1	-8	17%	-22	44%	i	12
O=C(c1ccc(Cl)cc1)N1CCN(c2cccc3[nH]ccc23)CC1	3	-12%	9	11%	u	5
c1ccc(CCN2CCN=C2Nc2ccccc2)cc1	-28	-4%	-7	0%	i	u
CSc1ccc(CN2CCC(Cc3ccccc3)CC2)cc1	-21	-23%	-4	x	u	-56*
CC(C)c1nc2sc3c(=O)[nH]cnc3c2c2c1CCCC2	5	-7%	77	-2%	i	27
O=C1C(=O)c2cccnc2-c2ncccc21	-13	x	-108*	0.5µM*	0.4µM*	-87*
COc1ccc(CNS(=O)(=O)c2ccc(-n3cnnn3)c(OC)c2)cc1	4	7%	44	-3%	i	0
COCCNc1nc(Oc2ccccc2)c2sccc2n1	0	x	-14	-8%	i	-8
CNc1ccccc1C(=O)OCC(=O)c1ccccc1	2	-16%	2	48%	i	-13
COc1cc(OC)cc(-c2c(Sc3ccccc3)c3cc(-c4ccc5c(c4)OCCO5)ccc3n2C)c1	5	x	9	0%	i	5

Source: PubChem (National Center for Advancing Translational Sciences (NCATS))
